Shh pathway inh: Sonic Hedgehog pathway inhibition; inhibition, % (no concentration beside the values); Shh-LIGHT2 Gli-luciferase reporter, 30 h; AID 2313; actives 2.1% (n = 22,000);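 active = mean inhibition across valid replicates above about 65%, limit read from the data; inconclusive = mean under the limit, yet half or more replicates past it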;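 note: pathway switched on by Shh-conditioned medium diluted 1 in 25 in low serum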
PD-1 reverse act: activators reversing PD-1 mediated T-cell inhibition. primary human CD4 T cells, PD-L1 beads, CellTiter-Glo 96 h. activation, % (concentration not given with the values). 29,000 tested, under 10 active. AID 2316; call rule not given here;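 note: 0% = median vehicle wells and 100% = positive control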
NOMO-1 viab: STK33 inhibitor candidate reducing NOMO-1 cell viability. NOMO-1 AML viability, CellTiter-Glo luminescence, 72 h. inhibition, % (test concentration not listed). actives 7.5% (n = 37,000); in the data active = inhibition above about 80%; inconclusive = no clear call, values can overlap the other calls
MITF inh: blocks MITF activity | TRPM1 promoter luciferase, luminescence, 24 h | inhibition, % (concentration not given with the values) | actives 0.28% (n = 37,000) | AID 2240; in the data active = inhibition above about 85%; inconclusive = no clear call, values can overlap the other calls; inactive = below about 68%;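 note: human melanocyte line stably carrying TRPM1 promoter luciferase reporter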
YB-1 expression: YB-1 expression inhibition. U2OS, qRT-PCR YB-1 vs CDIP delta delta Cp, 16 h; active compounds read high; zero = DMSO, each unit about twofold. delta delta Cp (YB-1 minus CDIP) (no concentration beside the values). actives 0.37% (n = 30,000). AID 434959;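 active = delta delta Cp rounded down to an integer at or above 3, about 3 SD of DMSO wells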;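 note: higher means less YB-1 transcript or more CDIP transcript relative to DMSO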
* marks the source's active call; other numbers are inactive results; ? = inconclusive; . = no result given. Shown are actives, neighbours in structure and some others; about 7.4% of the full set was active somewhere.

SMILES	Shh pathway inh	PD-1 reverse act	NOMO-1 viab	MITF inh	YB-1 expression
Cc1cc(C(=O)Nc2cccc3c2O[C@@H](CN(C)Cc2ccc(Cl)c(Cl)c2)[C@@H](C)CN([C@H](C)CO)C3=O)n(C)n1	49	-6	92*	26	0.38
C[C@@H]1CN([C@H](C)CO)C(=O)Cc2cc(NC(=O)NC3CCCCC3)ccc2O[C@@H]1CN(C)C(=O)Nc1ccc(F)cc1	.	-1	4	-1	-0.36
O=C(NO)c1ccc(C(=O)N/N=C/c2ccc(O)cc2)cc1	.	.	.	.	0.32
COc1ccc(S(=O)(=O)Nc2ccc3c(c2)CC(=O)N([C@@H](C)CO)C[C@H](C)[C@@H](CN(C)Cc2ccc(Cl)c(Cl)c2)O3)cc1	65	4	88*	4	0.17
CC(C)=CCC[C@](C)(O[C@@H]1O[C@H](CO[C@@H]2O[C@@H](CO)[C@H](O)[C@H]2O)[C@@H](O)[C@H](O)[C@H]1O)[C@H]1CC[C@]2(C)C1[C@H](O)CC1[C@@]3(C)CC[C@H](O[C@@H]4O[C@H](CO)[C@@H](O)[C@H](O)[C@H]4O[C@@H]4O[C@H](CO)[C@@H](O)[C@H](O)[C@H]4O)C(C)(C)C3CC[C@]12C (some centres undefined)	8	0	7	3	-0.26
C[C@]12CCC3c4ccc(OS(=O)(=O)O)cc4CCC3C1CC[C@H]2O (some centres undefined)	6	.	-30	6	-0.15
C[C@H]1CN([C@@H](C)CO)C(=O)Cc2cc(NC(=O)Nc3ccc(C(F)(F)F)cc3)ccc2O[C@H]1CN(C)S(=O)(=O)c1cccs1	4	-4	128*	38	-0.22
C[C@H]1CN([C@@H](C)CO)C(=O)c2cccc(NC(=O)C3CC3)c2O[C@H]1CN(C)Cc1ccc(C(=O)Nc2ccccc2N)cc1	.	-2	94*	14	-0.23
O=C(CSc1nc(N2CCCCC2)nc(N2CCCCC2)n1)Nc1ccc(Cl)cc1	.	-3	61	7	.
C=C1C(=O)O[C@H]2[C@H]1[C@@H](OC(=O)C(C)CO)C[C@@]1(C)[C@H](O)CCC(=O)[C@H]21 (some centres undefined)	?	.	.	.	-0.053
C[C@H](CO)N1C[C@H](C)[C@H](CN(C)C(=O)Nc2ccc(C(F)(F)F)cc2)Oc2c(NC(=O)C3CCCCC3)cccc2C1=O	-14	-4	95*	43	0.25
O=C(CC1NC2CCCCC2NC1=O)Nc1ccc(F)cc1 (centres undefined)	.	3	26	0	.
C[C@@H]1CCCCO[C@@H](CN(C)CC2CCCCC2)[C@@H](C)CN([C@H](C)CO)C(=O)c2cc(NC(=O)Nc3ccc(C(F)(F)F)cc3)ccc2O1	.	-4	117*	-11	-0.28
C[C@@H]1CN([C@@H](C)CO)C(=O)Cc2cc(NC(=O)Nc3cccc4ccccc34)ccc2O[C@@H]1CN(C)Cc1ccc(C(F)(F)F)cc1	13	-6	117*	38	-9.1
C=CCNC(=S)N1N=C2c3ccccc3CCC2C1c1ccccc1Cl (centres undefined)	.	-1	109*	6	-0.17
COC(=O)Nc1nc2ccc(S(=O)c3ccccc3)cc2[nH]1 (centres undefined)	-62	.	102*	27	0.13
C[C@@H]1CN([C@H](C)CO)C(=O)Cc2cc(NC(=O)Nc3ccc(C(F)(F)F)cc3)ccc2O[C@@H]1CN(C)S(C)(=O)=O	-9	-2	86*	-25	-0.24
C[C@H](CO)N1C[C@H](C)[C@H](CN(C)Cc2ccc(Oc3ccccc3)cc2)Oc2c(NC(=O)Nc3ccc4c(c3)OCO4)cccc2C1=O	16	-3	116*	3	0.094
Cc1ccc(S(=O)(=O)N(C)C[C@H]2Oc3c(NC(=O)Nc4ccc5c(c4)OCO5)cccc3C(=O)N([C@H](C)CO)C[C@H]2C)cc1	-1	-4	13	-16	0.24
COc1ccc(S(=O)(=O)Nc2ccc3c(c2)C(=O)N([C@H](C)CO)C[C@H](C)[C@H](CN(C)S(=O)(=O)c2c(C)noc2C)OCCCC[C@@H](C)O3)cc1	-14	.	13	-2	-0.044
C[C@@H]1CN([C@@H](C)CO)C(=O)c2cccc(NS(=O)(=O)c3ccc(Cl)cc3)c2O[C@H]1CN(C)Cc1ccc(C(=O)Nc2ccccc2N)cc1	.	0	48	-11	-0.32
COc1ccc(OC)c(NC(=O)NCc2cnn(C)c2)c1	.	2	7	-22	.
COc1ccc(CNC(=O)Nc2ncc([N+](=O)[O-])s2)cc1	49	6	39	87*	-0.43
C[C@H]1CN([C@@H](C)CO)C(=O)c2cc(NS(=O)(=O)c3ccc(F)cc3)ccc2O[C@H]1CN(C)Cc1ccc(Cl)c(Cl)c1	14	1	11	1	0.17
C[C@H]1CN([C@@H](C)CO)C(=O)Cc2cc(NS(=O)(=O)c3ccccc3)ccc2O[C@H]1CN(C)Cc1ccc(Oc2ccccc2)cc1	-33	.	70	27	0.012
SMILES	Shh pathway inh	PD-1 reverse act	NOMO-1 viab	MITF inh	YB-1 expression
COc1ccc(CN(C)C[C@@H]2Oc3c(NC(=O)Nc4ccc(F)cc4)cccc3C(=O)N([C@H](C)CO)C[C@H]2C)cc1	19	-5	94*	20	0.11
C[C@H](CO)N1C[C@H](C)[C@H](CN(C)Cc2ccc(C(=O)Nc3ccccc3N)cc2)Oc2ccc(NC(=O)c3ccncc3)cc2CC1=O	.	-3	128*	5	-0.48
CC1CC(NC(=S)NCc2csc3ccccc23)CC(C)(C)C1 (centres undefined)	?	-2	109*	36	0.2
Cc1cccc(Nc2ncnc(N)c2[N+](=O)[O-])n1	.	.	1	-37	.
C[C@H]1CN([C@@H](C)CO)C(=O)c2cc(NC(=O)Cc3cn(C)c4ccccc34)ccc2O[C@@H]1CN(C)Cc1ccc(-c2ccccc2)cc1	5	-2	60	18	0.27
C[C@H]1CN([C@@H](C)CO)C(=O)Cc2cc(NC(=O)Nc3ccc(F)cc3)ccc2O[C@H]1CN(C)Cc1ccc(Cl)c(Cl)c1	4	.	127*	26	0.36
C[C@H](CO)N1C[C@H](C)[C@H](CN(C)Cc2ccc(Oc3ccccc3)cc2)Oc2c(NS(=O)(=O)c3ccc(F)cc3)cccc2C1=O	12	-4	84*	37	0.02
C[C@H]1CN([C@@H](C)CO)C(=O)c2cccc(NC(=O)c3ccc(-c4nccs4)cc3)c2O[C@H]1CN(C)Cc1ccc(Oc2ccccc2)cc1	19	-2	64	-18	0.19
O=[N+]([O-])c1cccc(-c2nn(-c3ccccc3)cc2CNCc2ccccc2)c1	.	-9	93*	-20	.
CCOC(=O)C1CCN(C(=O)Nc2ccc3snnc3c2)CC1	.	0	106*	-4	.
C[C@]12CC[C@@H]3c4ccc(O)cc4CC[C@H]3[C@@H]1CCC2=O	73*	.	-11	8	0.13
C[C@@H]1CN([C@@H](C)CO)C(=O)c2cccc(NC(=O)c3ccc(-c4nccs4)cc3)c2O[C@@H]1CN(C)Cc1ccc(C(=O)Nc2ccccc2N)cc1	.	-5	141*	60	-0.32
COc1ccc(S(=O)(=O)Nc2ccc3c(c2)CC(=O)N([C@H](C)CO)C[C@H](C)[C@H](CN(C)Cc2ccc(-c4ccccc4)cc2)O3)cc1	.	.	88*	9	0.24
C[C@@H]1CCCCO[C@@H](CN(C)C(=O)Nc2ccc(C(F)(F)F)cc2)[C@@H](C)CN([C@H](C)CO)C(=O)c2cc(NC(=O)c3ccccc3)ccc2O1	29	-3	91*	11	-0.34
